Results on twelve molecules are retold here after PubChem BioAssay (EPA / NIEHS).

The subject of assay [1] is Sodium/Iodide Symporter (NIS), SLC5A5 (gene 6528). Put plainly: CPHEA_Stoker_NIS_Inhibition_RAIU: CPHEA's Radioactive Iodide Uptake (RAIU) Assay for Sodium/Iodide Symporter (NIS) Inhibition, Stoker and Laws Labs (AID 2283841). Summed up:
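hNIS-HEK293T-EPA cells incubated 2 h at room temperature with compound (0.001–100 uM, 0.5% DMSO) and 329 pM final 125I in HBSS/10 mM HEPES, pH 7.4. Intracellular 125I counted; normalised to DMSO maximal uptake, triplicate, three biological replicates.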

The nature of assay [2]: CPHEA_Stoker_NIS_Cytotoxicity: Cytotoxicity Assessment for CPHEA's Radioactive Iodide Uptake (RAIU) Assay for Sodium/Iodide Symporter (NIS) Inhibition, Stoker and Laws Labs (AID 2283897). Summed up: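 hNIS-HEK293T-EPA cells, human NIS expressed in HEK293T, treated 2 h with chemicals (0.001–100 uM, 0.5% final DMSO). ATP content read by CellTiter-Glo luminescence; loss of signal analysed relative to DMSO.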

Assay [3] relates to zebrafish Estrogen Receptor (ER2b), gene 317733. The experiment in a line: ATG_zfER2b_XSP2: Attagene TRANS-FACTORIAL Multi-Species (XSP2) HepG2 Assay for zebrafish Estrogen Receptor (ER2b) (AID 2283823).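 Further: fitted upward as reporter gain over DMSO so potency reflects activation.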 Summed up:
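In this multiplexed trans-activation format, HepG2 cells expressing exogenous NR-Gal4 fusions drive GAL4-UAS reporters. Exposure lasts 24 h, and reporter mRNA induction is read by RT-PCR with capillary electrophoresis detection.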

For assay [4], the target named is Peroxisome proliferator-activated receptor gamma (Homo sapiens) (UniProt P37231). The experiment in a line: ATG_hPPARg_XSP2: Attagene TRANS-FACTORIAL Multi-Species (XSP2) HepG2 Assay for human Peroxisome Proliferator-activated Receptor gamma (PPARg) (AID 2283829).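 Further: actives raise reporter mRNA above DMSO so AC50 reflects PPARg activation.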 The essentials:
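Multiplexed transactivation in transfected HepG2 liver cells. Gal4-chimeric receptor activity reported as induced reporter transcript after 24 h.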

In assay [5] the target is mouse Peroxisome Proliferator-activated Receptor gamma (PPARg), Pparg (gene 19016) (UniProt P37238). Put plainly: ATG_mPPARg_XSP2: Attagene TRANS-FACTORIAL Multi-Species (XSP2) HepG2 Assay for mouse Peroxisome Proliferator-activated Receptor gamma (PPARg) (AID 2283830).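 Further: hits are gains in reporter mRNA above DMSO so AC50 marks activation.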 Summed up: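 HepG2 cells transiently transfected with GAL4-UAS reporter units for chimeric NR-Gal4 proteins including mouse PPARg, exposed 24 h; medium contained 3 nM 6-alpha-fluorotestosterone and 1.5 nM norgestrel. Reporter mRNA quantified by RT-PCR, HpaI digestion and capillary electrophoresis, vs DMSO.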
mouse Peroxisome Proliferator-activated Receptor gamma (PPARg), Pparg (gene 19016), sequence (P37238 whole entry, looked up, the tested form may be a part): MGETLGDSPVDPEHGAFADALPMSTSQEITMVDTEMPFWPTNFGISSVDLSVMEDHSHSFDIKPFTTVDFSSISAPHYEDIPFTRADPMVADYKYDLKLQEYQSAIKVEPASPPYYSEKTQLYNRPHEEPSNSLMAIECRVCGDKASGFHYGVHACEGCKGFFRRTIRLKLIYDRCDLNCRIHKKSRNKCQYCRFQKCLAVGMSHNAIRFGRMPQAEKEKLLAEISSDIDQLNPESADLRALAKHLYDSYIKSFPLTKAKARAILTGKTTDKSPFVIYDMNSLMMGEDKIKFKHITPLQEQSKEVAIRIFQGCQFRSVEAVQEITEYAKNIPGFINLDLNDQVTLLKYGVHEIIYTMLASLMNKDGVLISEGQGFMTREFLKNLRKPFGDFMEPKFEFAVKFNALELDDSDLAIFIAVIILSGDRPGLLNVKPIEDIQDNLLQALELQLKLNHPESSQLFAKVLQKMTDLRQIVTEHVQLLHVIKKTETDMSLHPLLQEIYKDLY

In assay [6] the target is Nuclear receptor subfamily 1 group I member 2 (Mus musculus) (UniProt O54915). Put plainly: ATG_mPXR_XSP2: Attagene TRANS-FACTORIAL Multi-Species (XSP1) HepG2 Assay for mouse Pregnane X Receptor (PXR) (AID 2283831). Summed up:
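Human liver HepG2 cells expressing exogenous receptor-GAL4 chimeras were exposed to test chemicals for 24 h. Induction of reporter mRNA was scored as gain of fluorescence signal over DMSO controls.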

Assay [7] deals with zebrafish Thyroid Hormone Receptor alpha (TRa), thraa (gene 30670) (UniProt Q98867). Put plainly: ATG_zfTRa_XSP2: Attagene TRANS-FACTORIAL Multi-Species (XSP1) HepG2 Assay for zebrafish Thyroid Hormone Receptor alpha (TRa) (AID 2283832).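 Further: actives raise zebrafish TRa-Gal4 reporter transcript above DMSO baseline.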 The essentials: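 HepG2 cells transiently transfected with multiplexed GAL4-UAS reporter units expressing chimeric NR-Gal4 proteins; 24 h after dosing, reporter mRNA measured by RT-PCR, FAM labelling, HpaI digestion and capillary electrophoresis; gain of signal versus DMSO baseline.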
zebrafish Thyroid Hormone Receptor alpha (TRa), thraa (gene 30670), sequence (Q98867 whole entry, looked up, the tested form may be a part): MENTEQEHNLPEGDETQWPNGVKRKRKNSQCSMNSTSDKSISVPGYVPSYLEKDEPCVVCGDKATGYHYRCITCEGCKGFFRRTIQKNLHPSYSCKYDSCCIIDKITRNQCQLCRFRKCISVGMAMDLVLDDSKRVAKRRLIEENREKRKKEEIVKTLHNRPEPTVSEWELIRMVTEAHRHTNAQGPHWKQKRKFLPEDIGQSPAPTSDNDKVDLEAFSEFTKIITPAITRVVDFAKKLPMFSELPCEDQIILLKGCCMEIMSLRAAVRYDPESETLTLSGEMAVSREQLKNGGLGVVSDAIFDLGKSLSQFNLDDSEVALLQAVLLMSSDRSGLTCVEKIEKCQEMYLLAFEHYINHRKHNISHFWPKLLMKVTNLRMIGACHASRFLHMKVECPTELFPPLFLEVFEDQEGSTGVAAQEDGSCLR

The subject of assay [8] is zebrafish Peroxisome Proliferator-activated Receptor gamma (PPARg), gene 557037. Put plainly: ATG_zfPPARg_XSP2: Attagene TRANS-FACTORIAL Multi-Species (XSP2) HepG2 Assay for zebrafish Peroxisome Proliferator-activated Receptor gamma (PPARg) (AID 2283833).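 Further: actives increase reporter signal over DMSO so AC50 reflects activation.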 The essentials:
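Cell-based transactivation of a chimeric zebrafish PPARg-GAL4 receptor was assessed in transiently transfected HepG2 cells after 24 h of treatment. Reporter mRNA induction, detected fluorescently after RT-PCR, was analysed in the positive direction against DMSO.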

Assay [9] concerns turtle Thyroid Hormone Receptor, alpha (TRa), gene 101949057. The experiment in a line: ATG_trTRa_XSP2: Attagene TRANS-FACTORIAL Multi-Species (XSP1) HepG2 Assay for turtle Thyroid Hormone Receptor, alpha (TRa) (AID 2283834).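 Further: hits raise reporter mRNA over the DMSO baseline so AC50 marks activators.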 Summed up: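 Gain-of-signal reporter transcription measured in transiently transfected HepG2 at 24 h post-dose. Fluorescent RT-PCR products were resolved by capillary electrophoresis and compared with DMSO vehicle.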

Assay [10] is described as follows: ATG_M_61_XSP2: Attagene TRANS-FACTORIAL Multi-Species (XSP2) HepG2 Assay for M61 Transcription Factor (Internal Marker) (AID 2283835; active means hit-call score of the fitted dose curve at least 0.9, where 1 is the maximum; inactive means score below 0.9;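 further: active means a rise in signal above the DMSO baseline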). The essentials: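 HepG2 cells transiently transfected with multiple GAL4-UAS reporter units; reporter mRNA measured 24 h after dosing by RT-PCR, fluorescent labelling and capillary electrophoresis. Medium contained 3 nM 6-alpha-fluorotestosterone and 1.5 nM norgestrel; internal marker, DMSO baseline.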

The target of assay [11] is zebrafish Thyroid Hormone Receptor beta (TRb), thrb (gene 30607) (UniProt Q9PVE4). Put plainly: ATG_zfTRb_XSP2: Attagene TRANS-FACTORIAL Multi-Species (XSP1) HepG2 Assay for zebrafish Thyroid Hormone Receptor beta (TRb) (AID 2283836). Summed up:
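HepG2 cells transiently transfected with multiplexed GAL4-UAS reporter units expressing chimeric NR-Gal4 proteins; read 24 h after dosing. Reporter mRNA quantified by RT-PCR, 6-FAM labelling, HpaI digest and capillary electrophoresis; gain of signal fitted relative to DMSO.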

For assay [12], the target named is human Thyroid hormone Receptor alpha (TRa), THRA (gene 7067) (UniProt P10827). The experiment in a line: ATG_hTRa_XSP2: Attagene TRANS-FACTORIAL Multi-Species (XSP2) HepG2 Assay for human Thyroid hormone Receptor alpha (TRa) (AID 2283838). Summed up:
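HepG2 cells transiently transfected with multiplexed GAL4-UAS reporter units and exogenous NR-GAL4 chimeras; 24 h chemical exposure with 3 nM 6-alpha-fluorotestosterone and 1.5 nM norgestrel present. Reporter mRNA measured by RT-PCR, FAM labelling, HpaI digestion, capillary electrophoresis; gain-of-signal versus DMSO.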

Assay [13] addresses human Thyroid hormone Receptor beta (TRb), THRB (gene 7068) (UniProt P10828). Put plainly: ATG_hTRb_XSP2: Attagene TRANS-FACTORIAL Multi-Species (XSP2) HepG2 Assay for human Thyroid hormone Receptor beta (TRb) (AID 2283840).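 Further: actives raise reporter mRNA so potency reflects agonist-like gain of signal.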 Summed up:
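In this cell-based multiplex, HepG2 liver cells carrying transfected GAL4-UAS reporter constructs are exposed to chemical for 24 hours, then reporter transcripts are measured by RT-PCR with capillary electrophoresis, scored as gain of signal against DMSO.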

Each structure is given as a SMILES string. Results filed as inconclusive are left out. The source made the active and inactive calls. How the source made its calls, unless noted: active means hit-call score of the fitted dose curve at least 0.9, where 1 is the maximum; inconclusive means response in the unintended direction; inactive means score below 0.9.

human Thyroid hormone Receptor alpha (TRa), THRA (gene 7067), sequence (P10827 whole entry, looked up, the tested form may be a part): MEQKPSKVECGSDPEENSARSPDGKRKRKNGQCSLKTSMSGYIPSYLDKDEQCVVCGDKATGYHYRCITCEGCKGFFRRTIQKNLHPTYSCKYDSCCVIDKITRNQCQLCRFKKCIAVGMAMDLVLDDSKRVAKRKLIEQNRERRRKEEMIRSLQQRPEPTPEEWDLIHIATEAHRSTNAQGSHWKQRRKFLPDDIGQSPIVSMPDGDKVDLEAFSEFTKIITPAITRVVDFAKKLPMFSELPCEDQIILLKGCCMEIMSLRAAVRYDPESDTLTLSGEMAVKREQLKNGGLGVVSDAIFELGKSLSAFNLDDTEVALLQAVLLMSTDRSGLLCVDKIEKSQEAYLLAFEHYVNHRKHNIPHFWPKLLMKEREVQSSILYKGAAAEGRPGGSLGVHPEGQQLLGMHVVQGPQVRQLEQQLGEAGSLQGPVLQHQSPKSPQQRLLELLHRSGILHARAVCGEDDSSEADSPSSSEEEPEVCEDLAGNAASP
zebrafish Thyroid Hormone Receptor beta (TRb), thrb (gene 30607), sequence (Q9PVE4 whole entry, looked up, the tested form may be a part): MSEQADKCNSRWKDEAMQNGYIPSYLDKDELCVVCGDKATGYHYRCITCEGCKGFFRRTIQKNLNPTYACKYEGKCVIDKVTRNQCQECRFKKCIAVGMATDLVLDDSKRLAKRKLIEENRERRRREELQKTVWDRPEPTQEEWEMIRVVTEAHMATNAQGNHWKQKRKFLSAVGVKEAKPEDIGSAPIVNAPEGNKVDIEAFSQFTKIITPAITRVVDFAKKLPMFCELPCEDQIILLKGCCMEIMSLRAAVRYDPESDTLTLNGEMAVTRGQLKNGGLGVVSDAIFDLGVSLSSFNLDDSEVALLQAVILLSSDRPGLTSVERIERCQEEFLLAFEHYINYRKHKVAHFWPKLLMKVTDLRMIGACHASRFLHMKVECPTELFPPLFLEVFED
Peroxisome proliferator-activated receptor gamma (Homo sapiens), sequence (P37231 whole entry, looked up, the tested form may be a part): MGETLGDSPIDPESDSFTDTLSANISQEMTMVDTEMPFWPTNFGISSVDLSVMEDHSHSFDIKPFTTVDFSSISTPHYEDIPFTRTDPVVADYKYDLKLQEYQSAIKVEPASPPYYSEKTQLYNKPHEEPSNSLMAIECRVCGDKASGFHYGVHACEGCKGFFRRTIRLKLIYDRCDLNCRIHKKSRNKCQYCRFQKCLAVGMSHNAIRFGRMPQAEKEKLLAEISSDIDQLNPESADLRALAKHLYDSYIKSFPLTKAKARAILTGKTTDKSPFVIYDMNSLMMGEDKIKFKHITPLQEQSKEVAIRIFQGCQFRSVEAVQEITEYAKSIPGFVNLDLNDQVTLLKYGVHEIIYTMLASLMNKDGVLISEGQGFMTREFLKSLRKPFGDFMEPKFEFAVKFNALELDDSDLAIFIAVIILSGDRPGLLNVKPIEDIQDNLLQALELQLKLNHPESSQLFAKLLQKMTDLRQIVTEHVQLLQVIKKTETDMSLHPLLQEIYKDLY
Nuclear receptor subfamily 1 group I member 2 (Mus musculus), sequence (O54915 whole entry, looked up, the tested form may be a part): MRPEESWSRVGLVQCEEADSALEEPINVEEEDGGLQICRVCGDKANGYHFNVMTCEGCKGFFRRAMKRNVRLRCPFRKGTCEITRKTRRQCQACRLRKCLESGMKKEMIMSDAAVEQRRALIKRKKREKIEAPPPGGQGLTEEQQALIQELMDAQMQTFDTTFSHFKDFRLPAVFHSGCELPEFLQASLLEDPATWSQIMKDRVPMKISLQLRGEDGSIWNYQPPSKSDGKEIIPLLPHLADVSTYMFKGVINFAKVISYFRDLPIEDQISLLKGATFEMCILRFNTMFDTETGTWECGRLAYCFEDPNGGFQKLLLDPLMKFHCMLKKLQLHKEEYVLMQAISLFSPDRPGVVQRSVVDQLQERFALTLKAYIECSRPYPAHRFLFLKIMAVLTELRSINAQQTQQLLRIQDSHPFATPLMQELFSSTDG
human Thyroid hormone Receptor beta (TRb), THRB (gene 7068), sequence (P10828 whole entry, looked up, the tested form may be a part): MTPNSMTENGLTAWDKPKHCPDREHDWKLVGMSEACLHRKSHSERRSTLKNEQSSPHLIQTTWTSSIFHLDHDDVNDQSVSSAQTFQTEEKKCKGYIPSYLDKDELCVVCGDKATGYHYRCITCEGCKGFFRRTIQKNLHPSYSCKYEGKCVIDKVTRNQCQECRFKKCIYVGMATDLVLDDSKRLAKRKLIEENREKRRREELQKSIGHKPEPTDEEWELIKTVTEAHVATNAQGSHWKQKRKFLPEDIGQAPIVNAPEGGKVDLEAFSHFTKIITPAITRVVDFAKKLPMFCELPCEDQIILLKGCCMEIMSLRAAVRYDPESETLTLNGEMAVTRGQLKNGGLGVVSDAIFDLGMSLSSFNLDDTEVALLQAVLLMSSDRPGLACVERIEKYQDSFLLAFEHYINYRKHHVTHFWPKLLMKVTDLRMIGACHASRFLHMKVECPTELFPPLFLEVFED

Turning to `Cc1nccn1-c1ccc(Sc2cccc(C3(C(N)=O)CCOCC3)c2)cc1`, the outcome in assay [1] and in assay [2] was inactive.

As to `CCN(CC)C(=S)SSC(=S)N(CC)CC`, the call in assay [3], in assay [7], in [8], in [9], in [10] and in assay [11] was inactive. Moreover, the result in assay [12], in assay [13], in assay [1] and in [2] was inactive. Besides, the AC50 was 34.9 µM (active) in assay [4], 42.9 µM (active) in assay [5] and 5.57 µM (active) in assay [6].

As to `O=S(=O)(O)CCC(F)(F)C(F)(F)C(F)(F)C(F)(F)C(F)(F)C(F)(F)F`, the result in assay [1] was inactive.

As to `NC(=O)N1c2ccccc2C=Cc2ccccc21`, the outcome in [1] and in assay [2] was inactive.

On to `c1ccc(C(O[C@@H]2CCCN(CCc3ccc4c(c3)OCO4)C2)c2ccccc2)cc1`, for which the outcome in [1] and in [2] was inactive.

For `CCCCN1C(=O)[C@@H]([C@H](O)C2CCCCC2)NC(=O)C12CCN(Cc1ccc(Oc3ccc(C(=O)O)cc3)cc1)CC2`, the result in assay [2] was inactive.

Consider `CCCCOC(=O)c1ccccc1`, for which the outcome in assay [1] and in assay [2] was inactive.

For `OCC(CO)(CO)CO`, the result in assay [1] and in assay [2] was inactive.

For the molecule `COc1cc(C(C)C)c2c(c1)S(=O)(=O)N(COc1cc(=O)n3cccc(OCCN4CCCCC4)c3n1)C2=O`, the result in [1] and in assay [2] was inactive.

For the molecule `CCc1ccc(O)c(C(C)(C)C)c1`, the outcome in assay [1] and in [2] was inactive.

For the molecule `CCCCCCCCCCCCCCCCOS(=O)(=O)O`, the result in [2] was inactive.

Consider `CCCCC(CC)C(=O)OCCOCCOCCOC(=O)C(CC)CCCC` (configuration not stated), for which the result in assay [1] and in assay [2] was inactive.

As usually defined, the AC50 is the midpoint of the concentration-response curve, whichever way the signal moves.
